Measured values taken from PubChem BioAssay (NCI).
About 83,000 compounds went through this panel and 20% of them were active in at least one assay; those are over-represented in the sample as a whole.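 Plates (96-well) were seeded with cells, treated with compound at one concentration, and incubated for 48 hours before percent growth was determined.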 Activity calls are given as the source filed them. Rule for the calls: active = growth percent below 10; inactive = the rest.

system: HL-60(TB) leukemia; assay: NCI-60 one-dose screen, 48 h (100 = growth as untreated, 0 = no growth, -100 = all killed); settings: 10 µM unless noted

| Structure (SMILES) | growth |
| --- | --- |
| Nc1ncc(-c2ccc3ncnc(N4CCc5ccc(Cl)cc54)c3c2)cc1C(F)(F)F | 22.9% (inactive) |
| CC(C)N1C(=O)S/C(=C2/SC(=O)N(C(C)C)C2=O)C1=O | 98.4% (inactive) |
| Cn1cccc1-c1nc2c3c(ccc2[nH]1)C(=O)c1ccccc1C3=O | 82.3% (inactive) |
| Cc1cccc2c(NCCN(C)C)c3cccc(C(=O)NCCN(C)C)c3nc12 | -8.73% (active) |
| Fc1ccc(C2CC(c3cccc(Nc4ccncc4)c3)=NN2c2cc(Cl)cc(Cl)c2)cc1 (stereo unspecified) | -13.2% (active) |
| Cc1cc(N(CCCNc2ccnc3cc(Cl)ccc23)Cc2ccccn2)nc(N2CCCC2)n1 | 65.8% (inactive) |
| Cc1ccc(-c2nc3nc(-c4ccc(Br)cc4)nc(N4CCCNCC4)c3o2)cc1 | -47.3% (active) |
| NS(=O)(=O)c1ccc(CN2C(=O)c3cccc4cccc(c34)C2=O)cc1 | 98.6% (inactive) |
| CC(C)n1nc(-c2ccc3oc(N)nc3c2)c2c(N)ncnc21 | 11.4% (inactive) |
| CCCCNCC(O)c1cc2c(Cl)cc(Cl)cc2c2cc(C(F)(F)F)ccc12 (stereo unspecified) | -59.2% (active) |
| O=C(/C=C/c1ccccn1)c1ccccc1O | 13.1% (inactive) |
| O=C(N(c1ccccc1)c1ccccc1)n1ccc2nc(Cl)nc(Cl)c21 | 49.5% (inactive) |
| Cc1ccc(-c2nc(N3CCN(CC(=O)Nc4ccc(Cl)c(C(F)(F)F)c4)CC3)c3ccccc3n2)cc1 | 97.6% (inactive) |
| O=C(Cn1nncc1CN1C(=O)CSC1=O)Nc1ccc(F)cc1 | 100% (inactive) |
| COc1ccc([N+](=O)[O-])c(/C=C/C(=O)c2ccccn2)c1 | 88.9% (inactive) |
| CO[C@]12C=C/C(=C(/C(=O)OCc3cccnc3)C(=O)CCCCCCCC[C@]3(OC)C=C/C(=C(/C(=O)OCc4cccnc4)C(=O)CCCCCCCC1)O3)O2 | -29.3% (active) |
| CSc1ccc(Cl)c(C(=O)Nc2sccc2C(N)=O)c1 | 91.3% (inactive) |
| CCC(=O)Oc1cc(/C=C/C(=O)O[C@H]2C[C@H]3CN4CCc5c([nH]c6cc(OC)ccc56)[C@@H]4C[C@@H]3[C@@H](C(=O)OC)[C@@H]2OC)ccc1OC | 16.3% (inactive) |
| O=C(/C=C/c1ccccc1)c1ccc(O)c(CN2CCN(c3cc4c(cc3F)c(=O)c(C(=O)O)cn4C3CC3)CC2)c1 | -6% (active) |
| COP(=O)(OC)c1nnn(-c2cccc([N+](=O)[O-])c2)c1C | 99.8% (inactive) |
| COc1ccc(C#Cc2ccc(=O)oc2-c2cc(OC)c(OC)c(OC)c2)cc1O | 23.5% (inactive) |
| O=C(N/N=C/c1c[nH]c2ccccc12)c1cc(-c2ccccc2)on1 | 73.4% (inactive) |
| Nc1nc2ccc([C@@H]3Nc4ccc5[nH]ncc5c4[C@H]4[C@H]5CCC(C5)[C@H]43)cc2s1 | 12.4% (inactive) |
| Nc1ccc(NC(=O)c2ccccc2)c2c1C(=O)c1ccccc1C2=O | 135% (inactive) |
| Cc1ccc(-n2nnnc2N)c(C)c1 | 117% (inactive) |
| CN1CCN(CC(=O)Nc2nc3c(s2)Nc2cc(Cl)c(Cl)cc2NC3=O)CC1 | 81.9% (inactive) |
